About 7,900 targets were measured; listed, in parts, are those with a hit and a random draw of the rest. About 0.6% of all pairs of compound and target were hits. A number with no mark means an inactive call.
Legend:
Experiment in all cases: log2 fold change, soluble protein after heating vs DMSO (PISA); higher = thermal stabilisation; K562 cells, 10 uM, 30 min; active = over 0.2 and 3.5 SD of the protein, either way, in both replicates (recomputed)
[1] = target: YAE1 (UniProt Q9NRH1)
How it was run: (§1)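 Soluble protein was quantified by TMTpro 16plex LC-MS/MS after channel sums were equalised. It was obtained as the supernatant after 21,000xg for 90 min from pooled aliquots of K562 cells (2×10^6 cells/mL, 10 μM compound, 30 min) heated for 3 min across 48°C-58°C and extracted in PBS with 0.5% NP-40 at 4°C. Thermal stability values are relative to control samples and come from duplicates. They are given as log2 fold changes.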

[2] = target: YBX1 (UniProt P67809)
How it was run: as §1

[3] = target: YES1 (UniProt P07947)
How it was run: as §1

[4] = target: YIPF4 (UniProt Q9BSR8)
How it was run: as §1

[5] = target: YIPF5 isoform 3 (UniProt Q969M3)
How it was run: as §1

[6] = target: YIPF6 (UniProt Q96EC8)
How it was run: as §1

[7] = target: YLPM1 (UniProt P49750)
How it was run: as §1

[8] = target: YOD1 (UniProt Q5VVQ6)
How it was run: as §1

[9] = target: YPEL5 (UniProt P62699)
How it was run: as §1

YPEL5, sequence (P62699 whole entry, looked up): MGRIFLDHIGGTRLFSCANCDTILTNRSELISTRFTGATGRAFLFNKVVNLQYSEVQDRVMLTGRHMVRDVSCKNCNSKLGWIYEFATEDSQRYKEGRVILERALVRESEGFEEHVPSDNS
YES1, sequence (P07947 whole entry, looked up): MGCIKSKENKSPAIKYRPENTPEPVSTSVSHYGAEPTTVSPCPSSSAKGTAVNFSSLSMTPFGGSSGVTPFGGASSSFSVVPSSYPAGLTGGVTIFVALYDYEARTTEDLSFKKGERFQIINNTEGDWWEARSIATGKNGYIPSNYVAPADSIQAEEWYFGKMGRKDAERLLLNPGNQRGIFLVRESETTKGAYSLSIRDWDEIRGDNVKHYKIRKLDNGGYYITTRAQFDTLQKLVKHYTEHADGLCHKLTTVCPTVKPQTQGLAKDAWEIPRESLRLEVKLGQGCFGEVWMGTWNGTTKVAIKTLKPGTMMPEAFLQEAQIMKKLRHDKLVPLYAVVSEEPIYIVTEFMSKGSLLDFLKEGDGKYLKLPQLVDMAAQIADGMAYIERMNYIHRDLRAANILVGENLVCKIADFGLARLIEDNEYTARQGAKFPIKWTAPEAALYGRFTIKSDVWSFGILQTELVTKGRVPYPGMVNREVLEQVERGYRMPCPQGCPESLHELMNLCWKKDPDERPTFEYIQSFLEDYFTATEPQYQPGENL
YIPF6, sequence (Q96EC8 whole entry, looked up): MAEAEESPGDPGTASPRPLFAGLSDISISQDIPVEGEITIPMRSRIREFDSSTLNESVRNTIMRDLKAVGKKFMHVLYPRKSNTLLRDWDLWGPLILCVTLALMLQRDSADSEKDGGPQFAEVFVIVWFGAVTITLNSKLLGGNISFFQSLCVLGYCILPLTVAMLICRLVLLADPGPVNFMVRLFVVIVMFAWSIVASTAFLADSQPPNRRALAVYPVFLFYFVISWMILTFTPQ
YIPF5 isoform 3, sequence (Q969M3 whole entry, looked up, canonical isoform): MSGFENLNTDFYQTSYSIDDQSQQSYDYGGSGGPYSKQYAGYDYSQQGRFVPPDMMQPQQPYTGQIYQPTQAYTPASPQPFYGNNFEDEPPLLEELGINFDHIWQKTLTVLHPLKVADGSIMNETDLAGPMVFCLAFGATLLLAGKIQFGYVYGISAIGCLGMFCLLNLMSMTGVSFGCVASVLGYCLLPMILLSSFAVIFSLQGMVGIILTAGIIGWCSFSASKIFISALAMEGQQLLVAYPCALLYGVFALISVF
YOD1, sequence (Q5VVQ6 whole entry, looked up): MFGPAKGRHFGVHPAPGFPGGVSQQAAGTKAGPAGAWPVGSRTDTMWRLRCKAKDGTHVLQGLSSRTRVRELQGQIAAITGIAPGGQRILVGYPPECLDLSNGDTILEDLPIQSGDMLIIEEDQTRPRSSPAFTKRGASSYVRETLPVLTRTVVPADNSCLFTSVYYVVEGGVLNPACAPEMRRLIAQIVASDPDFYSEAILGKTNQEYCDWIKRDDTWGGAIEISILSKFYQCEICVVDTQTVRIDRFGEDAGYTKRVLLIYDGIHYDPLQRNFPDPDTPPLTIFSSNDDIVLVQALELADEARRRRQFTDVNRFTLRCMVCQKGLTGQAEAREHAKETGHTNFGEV
YAE1, sequence (Q9NRH1 whole entry, looked up): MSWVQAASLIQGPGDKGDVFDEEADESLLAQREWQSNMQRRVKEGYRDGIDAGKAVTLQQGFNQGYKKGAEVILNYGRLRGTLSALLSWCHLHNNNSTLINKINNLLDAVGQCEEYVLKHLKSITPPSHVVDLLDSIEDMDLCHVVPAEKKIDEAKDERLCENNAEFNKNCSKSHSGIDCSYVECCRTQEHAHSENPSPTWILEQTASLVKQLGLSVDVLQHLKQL
YBX1, sequence (P67809 whole entry, looked up): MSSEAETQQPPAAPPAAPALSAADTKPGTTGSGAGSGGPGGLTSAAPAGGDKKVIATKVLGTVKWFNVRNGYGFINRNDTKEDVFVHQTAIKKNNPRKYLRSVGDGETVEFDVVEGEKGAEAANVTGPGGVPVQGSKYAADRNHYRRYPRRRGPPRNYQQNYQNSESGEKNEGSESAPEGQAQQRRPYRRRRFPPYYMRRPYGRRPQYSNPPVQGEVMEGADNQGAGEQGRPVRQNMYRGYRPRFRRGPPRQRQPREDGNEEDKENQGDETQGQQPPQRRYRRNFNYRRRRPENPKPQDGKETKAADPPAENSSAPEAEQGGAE
YLPM1, sequence (P49750 whole entry, looked up): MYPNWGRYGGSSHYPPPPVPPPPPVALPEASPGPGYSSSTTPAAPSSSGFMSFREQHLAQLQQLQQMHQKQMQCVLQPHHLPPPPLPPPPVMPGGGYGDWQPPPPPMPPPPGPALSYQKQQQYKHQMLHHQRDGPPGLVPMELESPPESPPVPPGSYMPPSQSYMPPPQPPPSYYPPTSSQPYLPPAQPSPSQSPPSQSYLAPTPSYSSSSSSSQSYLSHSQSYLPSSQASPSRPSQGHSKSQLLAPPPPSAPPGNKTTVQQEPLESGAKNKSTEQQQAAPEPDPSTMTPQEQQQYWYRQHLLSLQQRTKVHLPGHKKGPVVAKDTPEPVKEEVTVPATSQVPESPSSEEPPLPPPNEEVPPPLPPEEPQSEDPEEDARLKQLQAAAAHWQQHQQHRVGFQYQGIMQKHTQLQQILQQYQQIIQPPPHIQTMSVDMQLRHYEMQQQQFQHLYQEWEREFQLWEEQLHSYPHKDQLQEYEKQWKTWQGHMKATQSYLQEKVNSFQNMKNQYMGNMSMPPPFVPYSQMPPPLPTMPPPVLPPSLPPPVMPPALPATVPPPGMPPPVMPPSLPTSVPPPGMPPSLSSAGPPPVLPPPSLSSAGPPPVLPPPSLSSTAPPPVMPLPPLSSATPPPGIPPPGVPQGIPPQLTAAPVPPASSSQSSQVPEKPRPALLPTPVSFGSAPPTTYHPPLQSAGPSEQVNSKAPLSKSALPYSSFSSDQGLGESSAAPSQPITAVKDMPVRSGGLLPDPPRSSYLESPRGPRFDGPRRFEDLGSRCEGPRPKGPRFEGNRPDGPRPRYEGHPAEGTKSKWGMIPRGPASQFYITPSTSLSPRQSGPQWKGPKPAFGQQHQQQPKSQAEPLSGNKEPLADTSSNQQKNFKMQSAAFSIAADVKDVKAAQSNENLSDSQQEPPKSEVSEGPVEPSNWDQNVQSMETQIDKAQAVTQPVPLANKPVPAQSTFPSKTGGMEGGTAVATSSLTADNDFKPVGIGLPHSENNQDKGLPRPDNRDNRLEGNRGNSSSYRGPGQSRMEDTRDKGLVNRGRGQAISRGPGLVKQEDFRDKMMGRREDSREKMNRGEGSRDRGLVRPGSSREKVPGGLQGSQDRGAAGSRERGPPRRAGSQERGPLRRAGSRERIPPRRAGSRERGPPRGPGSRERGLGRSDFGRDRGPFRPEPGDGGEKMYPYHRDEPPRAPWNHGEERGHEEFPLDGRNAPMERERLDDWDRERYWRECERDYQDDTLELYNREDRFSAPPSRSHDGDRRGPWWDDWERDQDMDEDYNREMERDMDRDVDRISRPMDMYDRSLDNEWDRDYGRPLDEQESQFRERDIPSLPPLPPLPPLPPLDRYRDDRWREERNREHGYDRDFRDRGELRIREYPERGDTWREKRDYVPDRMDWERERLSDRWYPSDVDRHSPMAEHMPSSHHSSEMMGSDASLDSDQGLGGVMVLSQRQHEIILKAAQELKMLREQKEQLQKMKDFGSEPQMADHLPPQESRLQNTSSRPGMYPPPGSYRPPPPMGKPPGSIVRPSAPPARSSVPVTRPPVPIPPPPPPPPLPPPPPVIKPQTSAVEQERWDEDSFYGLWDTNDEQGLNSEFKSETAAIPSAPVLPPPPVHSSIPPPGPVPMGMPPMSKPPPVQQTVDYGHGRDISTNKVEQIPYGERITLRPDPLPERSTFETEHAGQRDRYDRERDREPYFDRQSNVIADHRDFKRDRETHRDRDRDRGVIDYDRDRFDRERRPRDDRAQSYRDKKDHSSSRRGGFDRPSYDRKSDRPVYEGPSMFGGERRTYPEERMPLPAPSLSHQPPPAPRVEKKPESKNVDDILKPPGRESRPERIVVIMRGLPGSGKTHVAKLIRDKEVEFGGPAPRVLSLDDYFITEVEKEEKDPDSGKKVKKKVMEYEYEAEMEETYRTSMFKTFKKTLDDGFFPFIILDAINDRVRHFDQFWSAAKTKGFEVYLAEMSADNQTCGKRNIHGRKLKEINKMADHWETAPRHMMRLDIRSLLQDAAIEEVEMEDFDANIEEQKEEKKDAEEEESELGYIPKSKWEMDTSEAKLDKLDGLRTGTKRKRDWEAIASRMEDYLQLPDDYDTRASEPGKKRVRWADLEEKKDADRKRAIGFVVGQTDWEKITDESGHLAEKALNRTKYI
YIPF4, sequence (Q9BSR8 whole entry, looked up): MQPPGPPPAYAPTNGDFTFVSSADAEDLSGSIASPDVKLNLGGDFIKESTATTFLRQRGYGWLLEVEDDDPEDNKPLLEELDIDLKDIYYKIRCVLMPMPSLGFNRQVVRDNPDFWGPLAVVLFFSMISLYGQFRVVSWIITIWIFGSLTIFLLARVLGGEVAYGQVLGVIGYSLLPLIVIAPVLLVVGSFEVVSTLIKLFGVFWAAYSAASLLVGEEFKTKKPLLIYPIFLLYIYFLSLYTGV

| SMILES | log2 fold change [1] | log2 fold change [2] | log2 fold change [3] | log2 fold change [4] | log2 fold change [5] | log2 fold change [6] | log2 fold change [7] | log2 fold change [8] | log2 fold change [9] |
| --- | --- | --- | --- | --- | --- | --- | --- | --- | --- |
| Cc1cn(-c2cc(NC(=O)c3ccc(C)c(Nc4nccc(-c5cccnc5)n4)c3)cc(C(F)(F)F)c2)cn1 [nilotinib] | -0.023 | 0.033 | -0.033 | 0.046 | 0.021 | 0.063 | -0.044 | -0.061 | -0.237 |
| COc1cc2ncnc(Nc3ccc(F)c(Cl)c3)c2cc1OCCCN1CCOCC1 [gefitinib] | -0.016 | -0.096 | -0.045 | 0.038 | 0.024 | 0.005 | 0.002 | 0.006 | -0.239 |
| NC(=O)Nc1cc(-c2cccc(F)c2)sc1C(=O)N[C@H]1CCCNC1 | -0.023 | 0.025 |  | 0.066 | 0.023 | -0.081 | -0.023 | -0.079 | 0.114 |
| CCCS(=O)(=O)Nc1ccc(F)c(C(=O)c2c[nH]c3ncc(Cl)cc23)c1F | -0.037 | -0.137 | -0.217 | -0.01 | -0.096 | 0.004 | 0.047 | 0.033 | -0.127 |
| Nc1ccccc1NC(=O)c1ccc(CNC(=O)OCc2cccnc2)cc1 [entinostat] | 0.011 | -0.073 |  | -0.04 | -0.05 | 0.228 | -0.064 | -0.143 | -0.187 |
| CN1CCN(c2nc(C3=C(c4c[nH]c5ccccc45)C(=O)NC3=O)c3ccccc3n2)CC1 [sotrastaurin] | 0.074 | 0.016 |  | 0.113 | 0.034 | -0.648 (active) | 0.021 | 0.034 | -0.102 |
| Cn1cc(-c2ccc3c(c2)CCN3C(=O)Cc2cccc(C(F)(F)F)c2)c2c(N)ncnc21 | -0.095 | -0.199 | -0.284 | 0.03 | -0.014 | -0.035 | 0.077 | 0.023 | -0.077 |
| CC(C)(O)CC(=O)NCCn1ccc2ncnc(Nc3ccc(Oc4cccc(C(F)(F)F)c4)c(Cl)c3)c21 | 0.072 | 0.162 | -0.054 | -0.012 | -0.094 | 0.019 | -0.002 | -0.113 | 0.041 |
| NCC(=O)Nc1ccc(-n2nc(C(F)(F)F)cc2-c2ccc3c(ccc4ccccc43)c2)cc1 | -0.011 | 0.055 | 0.001 | -0.004 | 0.021 | 0.071 | -0.069 | -0.015 | 0.129 |

Reference: the supplement of paper PMC10849652
